# From PubChem BioAssay AID577 (University of Pittsburgh Molecular Library Screening Center, 2007)
# In all, about 65,000 compounds went through this assay and about 120 (0.18%) were called active. The full list was thinned out, with actives kept by preference. Values without a mark were called inactive. No stated cut-off is given here; in the data, active means z-score below about -3; inactive means the rest.
# Target: Genome polyprotein (West Nile virus) (UniProt P06935)
# Assay: inhibitors of WNV NS2B-NS3 protease, primary screen, biochemical, fluorogenic substrate (AID 577)
# Conditions: fluorogenic substrate Ex360/Em465, stronger effect = lower value
# Sequence of Genome polyprotein (West Nile virus) (P06935 1371-1501 limits assumed): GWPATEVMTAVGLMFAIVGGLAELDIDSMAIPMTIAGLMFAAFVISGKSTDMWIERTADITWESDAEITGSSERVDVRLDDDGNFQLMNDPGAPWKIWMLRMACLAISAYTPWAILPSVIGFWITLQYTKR
# Sequence of Genome polyprotein (West Nile virus) (P06935 1502-1679 limits assumed): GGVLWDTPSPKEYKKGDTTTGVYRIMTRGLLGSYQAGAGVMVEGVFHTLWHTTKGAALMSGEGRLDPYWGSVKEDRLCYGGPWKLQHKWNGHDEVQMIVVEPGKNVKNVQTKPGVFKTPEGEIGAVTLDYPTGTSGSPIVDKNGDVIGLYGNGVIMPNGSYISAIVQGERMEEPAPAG
row,SMILES,z-score
1,COCCn1c(CN(Cc2ccccc2)Cc2ccccc2)nc2c1c(=O)n(C)c(=O)n2C,0.73
2,Cc1nn(Cc2ccccc2)c(Cl)c1C(=O)OC1CCOC1=O (centres undefined),0.09
3,Cc1cc2nc(-c3ccc(NC(=O)c4cccnc4)cc3)oc2cc1C,-0.13
4,CCn1c(SCCC(C)C)nnc1-c1c[nH]c2ccccc12,-0.65
5,COc1ccccc1CNC(=O)CCn1c(=O)sc2ccccc21,0.34
6,CC(C)c1ccc(NS(=O)(=O)c2cn(C)c(=O)n(C)c2=O)cc1,-1.04
7,O=C(O)C1OC(C(=O)O)C2C1C(F)(F)C2(F)F (centres undefined),1.24
8,CCOC(=O)N1CCC(NC(=O)C(C)n2c3ccccc3c3cnn(C)c(=O)c32)CC1 (centres undefined),-0.72
9,CCCS(=O)(=O)N1CCCC(C(=O)N2CCN(c3ccccc3)CC2)C1 (centres undefined),0.81
10,Cn1c(=NC(=O)c2cnccn2)sc2ccccc21,-1.53
11,Cn1c(=O)[nH]c(=O)c2c1nc(N1CCN(CCO)CC1)n2CCSc1nc2ccccc2s1,0.89
12,CCn1cc(C(=O)N2CCN(C3CCCCC3)CC2)c2cc(OC)c(OC)cc2c1=O,0.44
13,Cn1nc(-c2ccc(N3CCOCC3)c(NC(=O)c3ccccc3)c2)c2ccccc2c1=O,-0.07
14,O=C(NC1CCCCC1)N1CCc2[nH]c3ccccc3c2C1,0.65
15,NS(=O)(=O)c1cc2c(cc1Cl)NC(C(Cl)Cl)NS2(=O)=O (centres undefined),1.86
16,Cc1cc2cc(CN(Cc3cccs3)Cc3nnnn3CC3CCCO3)c(=O)[nH]c2cc1C (centres undefined),-0.04
17,CC(C)Cn1c(CN(Cc2ccccc2)Cc2ccccc2)nc2c1c(=O)n(C)c(=O)n2C,0.14
18,C=C(C)COc1ccc(-c2n[nH]c(C)c2-c2ccccc2OC)c(O)c1,0.16
19,COCc1cc(C)nc(SCC(=O)Nc2cccc(C)c2)c1C#N,1.36
20,CCc1nc2oc3ccccc3c(=O)c2c(=O)n1Cc1ccc(OC)cc1,-0.51
21,Cc1cccc(N2CC(C)Cn3c2nc2c3c(=O)n(CC(=O)OCc3ccccc3)c(=O)n2C)c1 (centres undefined),-0.58
22,C=CCn1c(COc2cccc3cccnc23)nnc1SCC(=O)OC,-1.04

row,SMILES,z-score
1,O=C(c1ccccc1)c1cccn1CC(=O)N1CCN(c2ccc(F)cc2)CC1,-1.05
2,CCOC(=O)C1CCCN(C(=O)c2ccc(CS(=O)(=O)c3ccc(Br)cc3)o2)C1 (centres undefined),-0.97
3,CC(=O)Nc1cccc2c1[n+]([O-])c(C)c(C)[n+]2[O-],1.06
4,CC1CSc2nnc(CCc3ccccc3)n21 (centres undefined),-0.75
5,COc1ccc(/C(O)=C2/C(=O)C(=O)N(c3nc(C)c(C)s3)C2c2ccco2)cc1 (centres undefined),-0.46
6,Cc1ccccc1-c1nc(CS(=O)(=O)CC(=O)N2CCc3ccccc3C2)c(C)o1,-0.21
7,Cc1cccc(-n2c(N)cc(=O)nc2SC(C)C(=O)NC2CCCCC2)c1 (centres undefined),-0.09
8,O=c1[nH][nH]c(=O)c2cc(N3CCCC3)ccc12,0.92
9,CC(=O)N1CC2(C)CN(C(C)=O)CC(C)(C1)C2=O,-0.17
10,COc1ccccc1N=C1SC(C)CN1C(=O)C1CCC1 (centres undefined),-0.3
11,CCCOc1ccc(NC(=O)C2CCCNC2=O)cc1 (centres undefined),0.11
12,Cc1cccc2nc(CNc3ccc(F)cc3)cn12,-0.49
13,COc1ccc(S(=O)(=O)N2CCN(c3ncnc4c(-c5ccccc5)nsc34)CC2)cc1,-0.64
14,O=C(Cn1cnc2c(nnn2-c2ccccc2)c1=O)N1CCC(Cc2ccccc2)CC1,2.2
15,O=C1CSC(c2cccc(F)c2)N1c1ccccc1F (centres undefined),-0.93
16,CC1CCN(Cc2nc3c(c(=O)n(C)c(=O)n3C)n2Cc2cccc3ccccc23)CC1,-0.71
17,CCOc1ccccc1NC(=O)c1cc(S(=O)(=O)N2CCC3(CC2)OCCO3)ccc1F,-0.89
18,CC(C)n1c(C(O)c2ccccc2)nc2ccccc21 (centres undefined),-1.05
19,O=C(c1ccco1)N(Cc1nc2ccccc2c(=O)[nH]1)C1CCCC1,-1.19
20,CC(NC(=O)CN1CCN(Cc2ccc(Cl)cc2)C1=O)c1ccc2c(c1)OCCO2 (centres undefined),0.67
21,CCOC(=O)c1cnc(-n2nc(C)cc2C)nc1-n1nc(C)cc1C,0.5
22,COCCN1Cc2cccc(C(=O)Nc3ccccc3OC)c2C1=O,-0.41

row,SMILES,z-score
1,CCCCN(CC)C(=O)CN(C)S(=O)(=O)c1cccc2nsnc12,1.67
2,c1ccc(-c2nnc3n2NC(c2ccc4c(c2)OCO4)S3)cc1 (centres undefined),-0.39
3,O=C(Nc1ccccc1N1CCCCC1)c1cccc(F)c1,0.74
4,O=C(O)C1CCN1C1CCCCC1 (centres undefined),-0.3
5,O=C(NCc1ccco1)c1ccc(CS(=O)(=O)Cc2ccc(F)cc2)o1,-0.19
6,COc1ccc(OC)c(-n2cc3c(=O)n(C)c(=O)n(C)c3c2)c1,0.45
7,Cn1c(=O)c2[nH]c(NCC3CCCO3)nc2n(-c2ccccc2)c1=O (centres undefined),-0.17
8,CCOc1ccc(-c2nnc(-c3ccco3)o2)cc1,-0.08
9,Cc1nnc(SCC(=O)Nn2cnnc2)s1,0.2
10,CCCCN=C(N)/C(C(=O)OCC)=C(\O)c1ccc(OC)cc1,0.82
11,COc1ccc(NC(=O)Nc2cccc3cccnc23)cc1,-0.61
12,Cc1cc(NC(=O)CCC(=O)N(c2cccc(F)c2)C(C(=O)NC2CCCC2)c2ccncc2)no1 (centres undefined),1.41
13,CC(=O)N(Cc1cccs1)C1CCOC(C)(C)C1 (centres undefined),0.1
14,O=C(Nc1nnc(-c2ccc(Cl)cc2)o1)c1ccccc1Br,2.56
15,CC(=O)C1=C(O)C(=O)N(c2ccc(S(N)(=O)=O)cc2)C1c1ccccc1F (centres undefined),-0.26
16,O=S(=O)(CCc1nc2ccccc2o1)c1ccc(Cl)cc1,0.84
17,COc1ccc2c(Cl)c(-c3nnco3)sc2c1,-0.13
18,Cn1c(=O)cc(OCCCC(=O)N2CCN(Cc3ccc4c(c3)OCO4)CC2)c2ccccc21,-0.06
19,COC(=O)C1=C(C)NC2=C(C(=O)c3ccccc32)C1c1ccc(-c2ccc(C(=O)O)cc2)o1 (centres undefined),0.76
20,O=C(NCc1ccco1)C1CCCN(S(=O)(=O)c2cnc[nH]2)C1 (centres undefined),0.15
21,CCC(C)n1[nH]c(=O)c2c(C)cc(C)nc21 (centres undefined),0.11
22,Cc1ccc(C)c(NC(=O)C2CC(=O)N(C(C)C)C2)c1 (centres undefined),-0.7

row,SMILES,z-score
1,Cc1cc(=O)n2c3c(cccc13)CCC2,-0.73
2,CCOC1CCCCC1NS(=O)(=O)c1ccc(Cl)cc1 (centres undefined),-0.25
3,Clc1ccc(Cc2nn3c(-c4ccncc4)nnc3s2)cc1,0.04
4,CCCCc1nc2ccccc2c(NC(=O)CN2CCN(C)CC2)c1CCC,-1.27
5,COc1cc2c(cc1NC(=O)CN1CCN(S(=O)(=O)c3ccc(F)cc3)CC1)oc1ccccc12,-0.05
6,COc1ccc(NC(=O)CN(C)S(=O)(=O)c2ccccc2)cc1OC,-0.74
7,COc1cccc(-c2nn(C)c3sc(C(=O)N4CCN(c5ccccc5)CC4)cc23)c1,-0.13
8,CC(C(=O)N1CCOCC1)N1c2cccc3cccc(c23)S1(=O)=O (centres undefined),-0.43
9,COc1cccc(-c2nc(S(=O)(=O)c3ccccc3)c(N3CCOCC3)o2)c1,-0.88
10,CCSC1(SCC)N=C(N)C2(C#N)C(c3ccccc3)NC(C)=CC12C#N (centres undefined),-1.23
11,C[C@H](NC(=O)NCCc1ccccc1)C(=O)O,0.46
12,O=C(CC1OC(=O)c2ccccc21)NC1CCCCC1 (centres undefined),-0.53
13,COc1ccc(OC)c(S(=O)(=O)Nc2ccccc2F)c1,0.89
14,O=C1CC(Cc2ccccc2)C(=O)N1c1ccc(Cl)cn1 (centres undefined),-1.5
15,Cc1cc(N2CCCC2=O)cc(C)c1S(N)(=O)=O,0.56
16,O=C(c1cccc(S(=O)(=O)N2CCOCC2)c1)N1CCOCC1,-0.56
17,Cc1ccc(CNC(=O)CCCNC(=O)c2ccc(Cl)cc2)n1C,0.2
18,CCOc1ccccc1Nc1nnc(SCC(=O)Nc2cc(C)on2)s1,-1.46
19,COc1ccc(-n2c(SCC(=O)Nc3ccc4c(c3)OCO4)nnc2C(C)N2CCCCC2)cc1 (centres undefined),-0.67
20,Cc1noc(C)c1S(=O)(=O)NCCc1ccc(S(N)(=O)=O)cc1,-0.09
21,CCNC(=O)N1CCNC(=O)C1CC(=O)Nc1ccc(C(=O)OCC)cc1 (centres undefined),-0.78
22,Cc1ccc(F)cc1NC(=O)c1cccc(N(C)C)c1,-0.19

row,SMILES,z-score
1,CCOC(=O)c1sc(=S)n2c1[nH]c(=O)c1ccc(C(=O)OC)cc12,0.38
2,Cn1c(=O)c2c(ncn2CC(=O)N2CCN(c3ccccc3)CC2)n(C)c1=O,0.25
3,CCC(=O)N1CCN=C1SCc1ccc(F)cc1,0.56
4,O=C(Nc1cccc(Cl)c1)OCc1ccccn1,0.46
5,CC1Cc2ccccc2N1C(=O)CSc1nc2ccccc2o1 (centres undefined),-0.42
6,Cc1cc(C)c(C)c(S(=O)(=O)Nc2ccc(O)cc2)c1C,-1.62
7,Oc1ccc(Cl)cc1/C=N/c1nc2ccccc2[nH]1,-0.26
8,c1ccc(CCC2=NCCn3cccc32)cc1,-0.03
9,Cc1ccc(OCC(=O)Nc2ccc(-c3nnc(-c4ccco4)o3)cc2)cc1,-3.16 (active)
10,CCOc1ccc(NC(=O)Nc2cc(C)on2)cc1,0.95
11,COc1ccc2oc(C)c(NC(C)=O)c2c1,-0.59
12,CCOC(=O)N1CCC(NC(=O)c2ccc3nc(N4CCOCC4)sc3c2)CC1,-0.98
13,CSc1sc(C)cc1C1C(C#N)=C(N)N(c2cccnc2)C2=C1C(=O)CCC2 (centres undefined),0.7
14,CCCCOC(=O)NCN1C(=O)C2C3C=CC(C3)C2C1=O (centres undefined),0.28
15,O=C1CCC(Cc2ccccc2)N1 (centres undefined),0.78
16,CCOc1ccc(OCC)c(NC(=O)CSc2nnc(Cn3cnc4ccccc43)n2C)c1,1.68
17,CCOCC(=O)NCc1ccc2c(c1)cc(C)n2C,-0.69
18,Fc1ccc(OCc2nn3c(Cn4nnc5ccccc54)nnc3s2)cc1,1.56
19,COc1ccc(-c2cn3ccsc3n2)cc1,-7.48 (active)
20,CS(=O)(=O)c1ccc2nc(NC(=O)C3CCCCC3)sc2c1,-0.5
21,CCOc1ccccc1NC(=O)CCc1ccc(C)o1,-0.55
